Only some compounds are listed: those with a hit (about 4.7% of all), similar ones and a draw of the others.
ADAM17 inh = inhibits human ADAM17; inhibition, % at 6.95 µM; recombinant ADAM17, EDANS/DABCYL FRET peptide cleavage; P78536; 370,000 tested, 0.83% active;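 active = inhibition above the mean of compounds lying between control limits plus 3 SD, set per campaign, cut at about 8.5% in these data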;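 also: 0% = DMSO-only wells as the low control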
rCAG binder = molecules binding r(CAG) RNA repeats; inhibition, % at 3 µM; r(CAG) RNA repeat, TO-PRO-1 dye displacement fluorescence; 370,000 tested, 1.3% active;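 active = inhibition above the plate cutoff, the mean of all test compounds on that plate plus 3 SD, cut at about 35% in these data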;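 also: 0% = DMSO alone and 100% = 100 µM mitoxantrone as full dye displacement; higher means more dye released from RNA so lower well fluorescence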
ADAM10 inh = inhibits human ADAM10; inhibition, % at 7 µM; recombinant ADAM10, EDANS/DABCYL FRET peptide cleavage, 3 h; AID 720582; 370,000 tested, 0.62% active; O14672;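 active = inhibition above a per-campaign cutoff equal to the mean of compounds falling between control-based bounds plus 3 SD, cut at about 20% in these data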;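 also: 0% = DMSO wells while the 100% control is not disclosed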
Target sequence (O14672 214-748 limits assumed): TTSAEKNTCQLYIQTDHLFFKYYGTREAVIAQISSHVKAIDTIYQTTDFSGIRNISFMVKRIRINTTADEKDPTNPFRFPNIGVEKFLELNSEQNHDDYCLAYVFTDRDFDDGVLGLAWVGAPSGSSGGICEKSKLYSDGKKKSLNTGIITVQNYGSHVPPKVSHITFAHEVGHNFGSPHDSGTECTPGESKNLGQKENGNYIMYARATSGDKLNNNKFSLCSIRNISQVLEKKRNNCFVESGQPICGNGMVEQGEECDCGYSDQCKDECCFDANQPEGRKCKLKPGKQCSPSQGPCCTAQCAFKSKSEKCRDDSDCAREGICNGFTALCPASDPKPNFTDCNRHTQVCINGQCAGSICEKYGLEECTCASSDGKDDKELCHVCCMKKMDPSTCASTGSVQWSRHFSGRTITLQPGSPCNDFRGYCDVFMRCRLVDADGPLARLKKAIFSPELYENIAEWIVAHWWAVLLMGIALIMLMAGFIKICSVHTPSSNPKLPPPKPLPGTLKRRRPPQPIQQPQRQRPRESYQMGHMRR
MPTP inh = permeability transition pore inhibition; inhibition, % at 10 µM; 360,000 tested, 1.4% active; AID 602449; isolated mouse mitochondria, Ca2+ swelling absorbance, 30 min;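 active = inhibition of 50% or more, scaled per plate between neutral and stimulator controls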;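 also: 0% = DMSO wells given calcium and 100% = 1 mM EGTA wells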
Pemphigus Ab inh = human desmoglein-3 autoantibody binding inhibition. P32926. DSG3-coupled beads, scFv-anti-DSG3-GFP binding, flow cytometry; stronger effect = lower value. binding (percent of control), % at 10 µM. 310,000 tested, 0.48% active;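 active = binding more than 3 SD below its plate's average and above zero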;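 also: hits lower antibody fragment binding to DSG3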
KLK7 zymogen act = activators of human kallikrein-7 zymogen; P49862; purified proKLK7, EDANS-DABCYL substrate fluorescence; 100% is mature enzyme control, 0% vehicle; activation, % at 7 µM; 370,000 tested, 0.9% active;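 active = activation above the mean of all tested compounds plus 3 SD, computed per campaign excluding outliers beyond control limits, cut at about 13% in these data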
ADAM10 confirm = confirmation of inhibitors of human ADAM10. shares compounds with ADAM10 inh. ADAM10 QFRET peptide cleavage, EDANS fluorescence. inhibition, % at 6.95 µM. 2,100 tested, 1% active. AID 743208;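 active = inhibition above about 20% chosen separately for each screening run, limit read from the data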;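 also: 0% = DMSO wells and 100% = marimastat wells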
ADAM17 counter = counter-screen for ADAM10 exosite inhibitors: inhibitors of human ADAM17. ADAM17 QFRET peptide cleavage, EDANS fluorescence. 2,100 tested, 0.5% active. shares compounds with ADAM10 inh. inhibition, % at 6.95 µM;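 active = mean triplicate inhibition above the solvent-only control wells' mean plus 3 SD, cut at about 12% in these data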;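 also: 0% = DMSO wells and 100% = marimastat wells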
ADAM10 ctr = counter-screen for ADAM17 exosite inhibitors: inhibitors of human ADAM10; shares compounds with ADAM17 inh; inhibition, % at 6.95 µM; recombinant ADAM10, EDANS/DABCYL FRET peptide cleavage, 3 h; AID 743256; 2,900 tested, 47% active;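 active = mean inhibition over the triplicate runs exceeds the activity threshold set in the earlier primary screen, cut at about 20% in these data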;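 also: 0% = DMSO wells and 100% = marimastat wells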
ADAM17 confirm = confirmation of inhibitors of human ADAM17. shares compounds with ADAM17 inh. recombinant ADAM17, EDANS/DABCYL QFRET peptide cleavage. inhibition, % at 6.95 µM. 2,900 tested, 65% active. AID 743257;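 active = mean inhibition across replicates above the hit cutoff set in the primary screen, cut at about 8.5% in these data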;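 also: 0% = DMSO wells and 100% = marimastat wells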
Numbers without * were called inactive; ! = a repeat was not active.

`COC(=O)[C@@]1(Sc2ccc(C)cc2)CC(=O)N(C(=O)CCc2ccccc2)[C@@H]1c1ccccc1` gave ADAM17 inh 1.5, rCAG binder 3.1, ADAM10 inh 6.3, MPTP inh -0.3 and KLK7 zymogen act -0.3.
`Cc1ccccc1S(=O)(=O)N(C)C[C@@H]1OCc2ccccc2-c2c(n(C)c3ccccc23)C(=O)N([C@H](C)CO)C[C@@H]1C` gave ADAM17 inh 9.7*, rCAG binder 7.3, ADAM10 inh 27.3*, MPTP inh -1.0, Pemphigus Ab inh 98.0, KLK7 zymogen act 0.7, ADAM10 confirm 5.6, ADAM17 counter 2.5, ADAM10 ctr 31.7* and ADAM17 confirm 16.0*.
Screening CCCNC(=O)C1(C)CCCN(C(=O)c2cccnc2Oc2ccccc2)C1 (stereo not given) returned ADAM17 inh -4.4, rCAG binder -1.0, ADAM10 inh -16.5, MPTP inh -0.1 and KLK7 zymogen act -0.1.
For CCn1c(Cn2nnc(-c3ccccc3)n2)nnc1SCc1ccc(Cl)c(Cl)c1 the results were ADAM17 inh 9.1*, rCAG binder 2.0, ADAM10 inh 25.5*, MPTP inh -1.1, KLK7 zymogen act 0.4, ADAM10 confirm 7.7, ADAM17 counter 1.9, ADAM10 ctr 31.9* and ADAM17 confirm 18.0*.
`CC1(C(=O)Nc2ccc3c(c2)OCO3)Cc2c(-c3cccc(C(F)(F)F)c3)ccnc2O1` (stereo not given) gave ADAM17 inh 10.2*, rCAG binder 3.1, ADAM10 inh 21.2*, MPTP inh 0.7, KLK7 zymogen act 0.2, ADAM10 confirm 7.3, ADAM17 counter 2.7, ADAM10 ctr 24.1* and ADAM17 confirm 13.0*.
O=C(Nc1nc(-c2ccc(S(=O)(=O)N3CCOCC3)cc2)cs1)c1ccccc1 was read as ADAM17 inh 10.8*!, rCAG binder 15.8, ADAM10 inh 21.0*!, MPTP inh -1.9, Pemphigus Ab inh 92.9, KLK7 zymogen act -0.3, ADAM10 confirm 9.6, ADAM17 counter 4.7, ADAM10 ctr -0.2 and ADAM17 confirm 7.0.
For CCCN(CC(=O)Nc1ccccc1Br)CC(=O)Nc1ccc(F)c(F)c1F the results were ADAM17 inh 0.2, rCAG binder -5.8, ADAM10 inh 3.3, MPTP inh 5.4, Pemphigus Ab inh 77.0 and KLK7 zymogen act 0.2.
`CCCn1cnnc1CNC(=O)[C@@H](Cc1ccccc1)NC(=O)[C@H]1O[C@@H](n2ccc(=O)[nH]c2=O)[C@H](O)[C@@H]1O` gave ADAM17 inh -0.8, rCAG binder 1.3, ADAM10 inh -3.5 and KLK7 zymogen act 0.3.
Screening COc1cccc(C(O)c2nc(-c3ccc(F)cc3OC)cs2)c1 (stereo not given) returned ADAM17 inh 11.2*, rCAG binder 3.1, ADAM10 inh 30.5*, MPTP inh 0.4, KLK7 zymogen act -0.5, ADAM10 confirm 3.3, ADAM17 counter 1.0, ADAM10 ctr 11.2 and ADAM17 confirm 8.8*.
`CC(=O)Nc1cccc(-c2ccnc3c2CC(C)(C(=O)Nc2cccc(C(F)(F)F)c2)O3)c1` (stereo not given) gave ADAM17 inh 8.7*, rCAG binder -0.6, ADAM10 inh 21.4*, MPTP inh 0.6, KLK7 zymogen act 0.1, ADAM10 confirm 7.6, ADAM17 counter 1.7, ADAM10 ctr 17.8 and ADAM17 confirm 10.3*.
Screening CCCc1cn(-c2ccc3c(c2)[C@@]2(CC(=O)N(C)C2c2ccccc2)C(=O)N3CC(C)C)nn1 (stereo not given in full) returned ADAM17 inh -0.4, rCAG binder 0.0, ADAM10 inh -2.5 and KLK7 zymogen act -0.3.
Screening Cc1ccccc1N=C1NC(=O)/C(=C/c2cccn2C)S1 returned ADAM17 inh 9.9*, rCAG binder 8.4, ADAM10 inh 27.4*, MPTP inh 2.9, Pemphigus Ab inh 108.7, KLK7 zymogen act -0.4, ADAM10 confirm -0.7, ADAM17 counter 6.0, ADAM10 ctr 16.6 and ADAM17 confirm 12.6*.
For COc1ccc(CN(Cc2ccc(C(=O)O)cc2)C(=S)Nc2ccccc2C)cc1OC the results were ADAM17 inh -1.5, rCAG binder 2.1, ADAM10 inh -7.7, MPTP inh -0.3, Pemphigus Ab inh 96.8 and KLK7 zymogen act 0.4.
`CCOc1ccc(Br)cc1S(=O)(=O)Nc1ccc(Cl)c(S(=O)(=O)N(CC)c2ccccc2)c1` gave ADAM17 inh 9.4*, rCAG binder 29.7, ADAM10 inh 27.2*, MPTP inh 6.7, Pemphigus Ab inh 116.2, KLK7 zymogen act 0.2, ADAM10 confirm 7.7, ADAM17 counter 3.0, ADAM10 ctr 34.5* and ADAM17 confirm 19.1*.
`NC(=O)[C@@H]1CC2(CC(c3cccc(NC(=O)CC(c4ccccc4)c4ccccc4)c3)=NO2)CN1C(=O)c1ccc(Cl)cc1` (stereo not given in full) gave ADAM17 inh 10.8*, rCAG binder 23.0, ADAM10 inh 23.4*, MPTP inh 0.7, Pemphigus Ab inh 90.7, KLK7 zymogen act 0.6, ADAM10 confirm 13.8, ADAM17 counter 3.8, ADAM10 ctr 44.5* and ADAM17 confirm 20.9*.
`COc1cc(/C=C/C(=O)O)cc(S(=O)(=O)NC2CCCC2)c1OC` gave ADAM17 inh -12.7, rCAG binder 5.5, ADAM10 inh -37.0, MPTP inh 1.4, Pemphigus Ab inh 96.2 and KLK7 zymogen act 0.3.
Screening O=S(=O)(Nc1ccc(C(O)(C(F)(F)F)C(F)(F)F)cc1)c1cccc2cccnc12 returned ADAM17 inh 10.3*, rCAG binder 5.5, ADAM10 inh 27.0*, MPTP inh 0.7, KLK7 zymogen act -0.5, ADAM10 confirm -1.6, ADAM17 counter 0.4, ADAM10 ctr 20.2* and ADAM17 confirm 13.7*.
